PubChem BioAssay (EPA / NIEHS)
Active and inactive are the calls of the source. Rule for the calls: active = hit-call score of the fitted dose curve at least 0.9, where 1 is the maximum; inactive = score below 0.9.

The molecules below were run against Hepatocyte nuclear factor 6 (Homo sapiens) (UniProt Q9UBC0) (assay: ATG_HNF6_CIS: Attagene CIS-FACTORIAL HepG2 Assay for human Hepatocyte Nuclear Factor 6 (HNF6) (AID 2282952)). Conditions: HepG2 Attagene cis-factorial HNF6 reporter transcription; actives raise or lower the signal.
Chain of Hepatocyte nuclear factor 6 (Homo sapiens) (Q9UBC0 whole entry, looked up): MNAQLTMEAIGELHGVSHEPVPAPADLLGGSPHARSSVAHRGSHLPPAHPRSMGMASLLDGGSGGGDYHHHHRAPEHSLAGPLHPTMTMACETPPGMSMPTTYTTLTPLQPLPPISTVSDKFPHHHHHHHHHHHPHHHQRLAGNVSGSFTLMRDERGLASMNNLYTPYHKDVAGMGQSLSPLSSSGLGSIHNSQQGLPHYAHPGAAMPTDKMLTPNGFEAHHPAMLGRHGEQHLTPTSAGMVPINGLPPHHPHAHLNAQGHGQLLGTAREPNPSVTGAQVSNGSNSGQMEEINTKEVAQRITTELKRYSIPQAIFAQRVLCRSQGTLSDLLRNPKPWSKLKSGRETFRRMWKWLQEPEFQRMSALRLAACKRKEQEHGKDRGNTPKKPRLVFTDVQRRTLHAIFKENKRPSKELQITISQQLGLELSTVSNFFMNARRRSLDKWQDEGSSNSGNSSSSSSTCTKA
Procedure: ATG_CIS is a cell-based, multiplexed-readout assay that uses HepG2, a human liver cell line, with measurements taken at 24 hours after chemical dosing in a 24-well plate.ATG_HNF6_CIS is one of 52 assay component(s) measured or calculated from the ATG_CIS assay. It is designed to make measurements of mRNA induction, a form of inducible reporter, as detected with fluorescence intensity signals by Reverse transcription polymerase chain reaction (RT-PCR) and Capillary electrophoresis technology.Data from the assay component ATG_HNF6_CIS was analyzed into 1 assay endpoint. This assay endpoint, ATG_HNF6_CIS, was analyzed with bidirectional fitting relative to DMSO as the negative control and baseline of activity. Using a type of inducible reporter, measures of mRNA for gain or loss-of-signal activity can be used to understand the reporter gene at the transcription factor-level as they relate to the gene ONECUT1. Furthermore, this assay endpoint can be referred to as a primary readout, because this assay has produced multiple assay endpoints where this one serves a reporter gene function. To generalize the intended target to other relatable targets, this assay endpoint is annotated to the dna binding intended target family, where the subfamily is homeobox protein.
Human liver HepG2 cells are transiently transfected with multiple reporter transcription units (MRTUs) in 6-well plates using FuGene 6 reagent (Roche; 3 ml FuGene/1 mg DNA). The MRTU constructs are regulated by a cis-regulating element (promoter). […] A major difference between the CIS and TRANS system is that in CIS activities of endogenous TFs are measured, whereas the TRANS assay evaluates changes in activities of exogenous, chimeric NR-Gal4 proteins. […] At the end of 24 hour incubation, total RNA was isolated using TriZol reagent (Invitrogen). The isolated RNA is then reverse-transcribed using oligo(dT) primer and Mo-MLV reverse transcriptase (Invitrogen) with DNAse I (Ambion) treatment for 30 min. The one-tenth of the produced cDNA was amplified by PCR using Taq DNA polymerase (Invitrogen) and two reporter sequence-specific primers. The PCR products were fluorescently labeled by primer extension with 6-arboxyfluorescein (6-FAM) 5'-labeled reporter sequence-specific primer (2 min at 95 C, 20 s at 68 C and 10 min at 72 C) and these products were digested with 5U of HpaI (New England Biolabs) for 2h at 37 C. The fragments were purified using Qiaquick PCR columns (Qiagen), analyzed on an ABI 3130xL genetic analyzer (Applied Biosystems) with peak positions identified by using a set of X-rhodamine (ROX)-labeled MapMarker1000 molecular weight standards (BioVentures). The raw capillary electrophoresis data was processed using Attagraph software (Attagene).
In the case of `CCCCN(CCCC)N=O`, the outcome is reported as “inactive”.
In the case of `CCN(CC)C1CCCCC1`, the outcome is reported as “inactive”.
`Cc1cccc(N)c1` was tested, and the outcome was “inactive”.
`ClC(Cl)(Cl)c1ccccc1` was tested, and the outcome was “inactive”.
In the case of `CC1(C)CN=C(NN=C(/C=C/c2ccc(C(F)(F)F)cc2)/C=C/c2ccc(C(F)(F)F)cc2)NC1`, the AC50 is reported as 17.3 µM (active).
For `CC(C)(C)OOC(C)(C)C`, the outcome was “inactive”.
For `CCCCc1ccc(O)cc1`, the outcome was “inactive”.
For `CCCCN(CCCC)SN(C)C(=O)Oc1cccc2c1OC(C)(C)C2`, the outcome was “inactive”.
In the case of `CCCCN(CC)C(=O)SCCC`, the outcome is reported as “inactive”.
In the case of `NNC(N)=S`, the outcome is reported as “inactive”.
For `Nc1cc2c3c(c1)C(c1ccccc1)=N[C@@H](NC(=O)c1cccnc1)C(=O)N3CC2`, the outcome was “inactive”.
With `CSC(C)(C)C=NO` the outcome was “inactive”.
For `CCCCCCCc1ccc(O)cc1`, the outcome was “inactive”.
For `O=S1(=O)OCC2C(CO1)C1(Cl)C(Cl)=C(Cl)C2(Cl)C1(Cl)Cl` (stereo not given), the outcome was “inactive”.
For `O=C(O)C(Cl)Cl`, the outcome was “inactive”.
`O=C(O)C(F)(F)C(F)(F)C(=O)O` was tested, and the outcome was “inactive”.
With `CC(=O)c1ccc(-c2ccccc2)cc1` the outcome was “inactive”.
In the case of `OCC(F)(F)OC(F)(F)C(F)(F)OC(F)(F)C(F)(F)OC(F)(F)F`, the outcome is reported as “inactive”.
`CC1=C(C(=O)Nc2ccccc2)S(=O)(=O)CCO1` was tested, and the AC50 was 45.4 µM (active).
`CCCCOCC1CO1` (stereo not given) was tested, and the outcome was “inactive”.
In the case of `CC(Cc1ccc(OCC(=O)O)cc1)NCC(O)c1csc(C(F)(F)F)n1` (stereo not given), the outcome is reported as “inactive”.
`COCCOCCO` was tested, and the outcome was “inactive”.
With `CCOP(=S)(Oc1ccc([N+](=O)[O-])cc1)c1ccccc1` (stereo not given) the outcome was “inactive”.
For `c1ccc2c(c1)sc1ccccc12`, the outcome was “inactive”.
In the case of `O=C(CBr)OCc1ccccc1`, the outcome is reported as “inactive”.
In the case of `C=CC(=O)OCC(CC)(COC(=O)C=C)COC(=O)C=C`, the outcome is reported as “inactive”.
In the case of `FC(F)(F)c1ccc(Cl)cc1`, the outcome is reported as “inactive”.
With `N#Cc1cc([N+](=O)[O-])ccc1N` the outcome was “inactive”.
`O=S(=O)(F)C(F)(F)C(F)(F)C(F)(F)C(F)(F)C(F)(F)C(F)(F)C(F)(F)C(F)(F)F` was tested, and the outcome was “inactive”.
In the case of `CCCCOCCOP(=O)(OCCOCCCC)OCCOCCCC`, the outcome is reported as “inactive”.
`ClC(Cl)=C(c1ccc(Cl)cc1)c1ccccc1Cl` was tested, and the outcome was “inactive”.
In the case of `CC(O)C#N` (stereo not given), the outcome is reported as “inactive”.
In the case of `CNC(=O)Oc1ccc(N(C)C)c(C)c1`, the outcome is reported as “inactive”.
In the case of `OCC(F)(F)OC(F)(F)C(F)(F)OC(F)(F)C(F)(F)OC(F)(F)CO`, the outcome is reported as “inactive”.
For `O=[N+]([O-])c1cc(Cl)ccc1Cl`, the outcome was “inactive”.
In the case of `Cc1ccc2c(c1N)C(=O)c1ccccc1C2=O`, the outcome is reported as “inactive”.
For `[N-]=[N+]=[N-]`, the outcome was “inactive”.
`C/C(=N\NC(=O)Nc1cc(F)cc(F)c1)c1ncccc1C(=O)O` was tested, and the outcome was “inactive”.
With `CC(=O)CCc1ccc2c(c1)OCO2` the outcome was “inactive”.
With `N#Cc1c(-c2ccc(Cl)cc2)[nH]c(C(F)(F)F)c1Br` the outcome was “inactive”.
